# In PubChem BioAssay (NCI):
# Compounds without any hit were thinned out: in the full panel of roughly 83,000, 20% have a hit.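 Assay: single dose, 48 h. Readout: percent growth (0 = no net growth; negative = cell death). Active: <10.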 Values without a mark were called inactive. Calls of active or inactive are those of the source.
# How the values were obtained:
# Experiment in all cases: NCI-60 one-dose screen, 48 h (100 = growth as untreated, 0 = no growth, -100 = all killed)
# Details in all cases: 10 µM
# DU-145 prostate = test system: DU-145 prostate
# K-562 leukemia = test system: K-562 leukemia
# MALME-3M melanoma = test system: MALME-3M melanoma
# MDA-MB-231 breast = test system: MDA-MB-231 breast
# SF-268 CNS = test system: SF-268 CNS
# SF-295 CNS = test system: SF-295 CNS
# SF-539 CNS = test system: SF-539 CNS
# UACC-257 melanoma = test system: UACC-257 melanoma
# M14 melanoma = test system: M14 melanoma
# RXF 393 renal = test system: RXF 393 renal
Structure (SMILES),growth (DU-145 prostate),growth (K-562 leukemia),growth (MALME-3M melanoma),growth (MDA-MB-231 breast),growth (SF-268 CNS),growth (SF-295 CNS),growth (SF-539 CNS),growth (UACC-257 melanoma),growth (M14 melanoma),growth (RXF 393 renal)
CC(=O)c1cc(C(=O)N2c3ccccc3Sc3ccccc32)n2ccc(C)cc12,56.6%,18.7%,53.9%,46.4%,49.4%,36.5%,32.7%,31.6%,36.1%,
CN1CCN(Cc2ccc(NC(=O)c3cncc(C#Cc4cnc5ccc(N[C@H]6CCOC6)nn45)c3)cc2C(F)(F)F)CC1,-99.9% (active),0.651% (active),-97.3% (active),-92.4% (active),-74.5% (active),-98.4% (active),-99.7% (active),-84.1% (active),-82% (active),
C/C(=C\c1ccc(O)cc1O)c1ccc2ccc(O)cc2[o+]1,25.8%,72.7%,56.8%,39.6%,116%,80.6%,72.4%,84%,73.3%,
COc1ccc(C(=O)CSc2nnc(-c3c[nH]c4ccccc34)n2-c2ccccc2)cc1,68.9%,58.2%,-16.2% (active),32.5%,41%,36.2%,28.5%,59.5%,75.7%,
O=C(CSc1nnc(-c2c[nH]c3ccccc23)n1-c1ccccc1)Nc1ccc(C(=O)/C=C/c2ccc(Cl)cc2)cc1,79.7%,59.4%,61.6%,79.3%,56.9%,65.3%,63.9%,104%,81.8%,
COc1cc2c3c(n(CCCn4ccnc4)c(=O)c2cc1OC)-c1nc2c(cc1C3=O)OCO2,13.4%,28.4%,59.9%,84.1%,42.4%,-7.74% (active),-10.1% (active),66%,19.9%,
O=C(CSc1nnc(-c2c[nH]c3ccccc23)n1-c1ccccc1)Nc1ccc(C(=O)/C=C/c2cccc([N+](=O)[O-])c2)cc1,95.9%,86.1%,90.9%,91.7%,78.8%,88.4%,89.6%,102%,94.1%,
N#Cc1ccc(NC(=O)CSc2ccc(-c3ccc(Br)cc3)nn2)cc1,88.8%,48.7%,68.8%,76.7%,62.6%,58.9%,67.2%,47.3%,63.5%,
N#Cc1ccc(-c2nn(-c3ccc(C(=O)O)cc3)cc2CNc2cccc(Br)c2)cc1,76.8%,46.3%,95.6%,89.4%,51.7%,42.5%,38.6%,65.7%,37.2%,
CC(C)c1ccc(C(=O)Nc2sc3c(c2C(N)=O)CCC(=O)C3=O)cc1,103%,77.4%,103%,93.3%,103%,104%,93.9%,93.8%,96.3%,
CCCCSc1nc(Nc2ccc(/C(C)=N/NC(N)=S)cc2)c(C#N)c(-c2ccc(F)cc2)n1,41.5%,71.9%,33.9%,3.28% (active),90.1%,28.5%,-13.5% (active),78.6%,79%,
Cc1ccc(-c2nc(Nc3ccc(C)c(S(N)(=O)=O)c3)c3ccccc3n2)cc1,35%,5.02% (active),92.4%,96.5%,96.1%,85.2%,-31.3% (active),104%,63.2%,
CC1(C)CC[C@]2(C(=O)NCCCNCCCCNCCCN)CC[C@]3(C)C(=CC[C@@H]4[C@@]5(C)Cc6c([nH]c7ccccc67)C(C)(C)[C@@H]5CC[C@]43C)[C@H]2C1,96.3%,,85.3%,-7.91% (active),113%,98.5%,90.7%,95.9%,59.7%,78.1%
CCN1CCN(c2ccc(NC(=O)Nc3ccc4c(c3F)CCN4c3ccnc(C(=O)NC)c3)cc2C(F)(F)F)CC1,-91.2% (active),,-94.3% (active),-88.9% (active),-64.2% (active),-74.1% (active),-100% (active),99.3%,-92.6% (active),-93% (active)
CCOC(=O)C1=C(N)N(c2ccc(Cl)cc2)C2=C(C(=O)CC(C)(C)C2)C1c1ccc(N2CCOCC2)cc1 (stereo not drawn),99%,,93.9%,87.3%,89.7%,89.3%,100%,106%,103%,98.6%
Cc1ccc(-c2nc3ccc(C(=O)N=Nc4c(O)[nH]c5ccc([N+](=O)[O-])cc45)cc3[nH]2)cc1,47.8%,,57.5%,66.9%,60.1%,93.5%,52.7%,84.8%,73.8%,83.5%
O=C1CCC(N2Cc3c(C#CCCCNC(=O)c4ccc(NC(=O)[C@@H]5NC6(CCCCC6)[C@@]6(C(=O)Nc7cc(Cl)ccc76)[C@H]5c5cccc(Cl)c5F)cc4)cccc3C2=O)C(=O)N1 (stereo partly drawn),82.1%,,17.7%,52%,70.3%,54.8%,35.1%,60.5%,50.1%,46.3%
COc1ccc(-c2nc(S(=O)(=O)c3ccc(C)cc3)c(S(C)(=O)=O)o2)cc1,-99.1% (active),,-95.5% (active),-92.4% (active),-37% (active),78.4%,-100% (active),-84.6% (active),-31.9% (active),-95.1% (active)
CCCCCc1ccc(S(=O)(=O)N(C(C)=O)c2cc(-c3csc(N(C)C(C)=O)n3)ccc2N2CCN(C)CC2)cc1,46.4%,,-93.3% (active),-5.42% (active),65.9%,-88.2% (active),-95.7% (active),-34.1% (active),-78.1% (active),-69.7% (active)
CN1CCN(c2ccc(Nc3nc(NCCCNC(=O)c4ccccc4)c4sccc4n3)cc2)CC1,75.5%,,46.1%,88.6%,77.6%,85.9%,-89.5% (active),32.5%,38.6%,2.61% (active)
Cc1ccc(-c2nc3ccc(C(=O)N=Nc4c(O)[nH]c5ccc(Cl)cc45)cc3[nH]2)cc1,6.16% (active),,-28.7% (active),-73% (active),-33.4% (active),10.1%,33.2%,81.7%,6.09% (active),-68% (active)
CN1CCN(c2ccc(Nc3nc(NCCNC(=O)c4ccc(C(F)(F)F)cc4)c4sccc4n3)cc2)CC1,45.7%,,-100% (active),-36.1% (active),21.8%,-62.7% (active),-99.7% (active),-93.4% (active),-54.4% (active),-82.2% (active)
O=C(Nc1ccc(OCc2ccccc2)cc1)Nc1ccc(Cl)c(C(F)(F)F)c1,13%,,-30.8% (active),-20% (active),14.9%,-26.5% (active),-46.9% (active),-20.7% (active),19.3%,-3.2% (active)
C#CCNC(=O)[C@]12CCC(C)(C)C[C@H]1C1=CC[C@@H]3[C@@](C)(CCC#N)[C@H](C(=C)C)CC[C@@]3(C)[C@]1(C)CC2,91.4%,,75.9%,39.6%,86.2%,38.2%,83.4%,54.4%,76.3%,66.8%
C[C@H]1[C@H](C)CC[C@]2(COC(=O)CCC(=O)NCC#CCN3CCNCC3)CC[C@]3(C)C(=CC[C@@H]4[C@@]5(C)CCCNC(C)(C)[C@@H]5CC[C@]43C)[C@H]12,74.4%,,-38.7% (active),43.4%,77.1%,28.1%,41.9%,26.3%,-16.7% (active),50.3%
O=C(Cn1cc(CSc2nnc3oc4ccccc4n23)nn1)Nc1ccc(Br)cc1,92.3%,,87.8%,35.5%,37.8%,43.7%,29.9%,88.8%,98.8%,6.71% (active)
N[C@@H](CSSC[C@H](N)C(=O)Nc1ccc(OCC2CCCC2)cc1)C(=O)Nc1ccc(OCC2CCCC2)cc1,-88.4% (active),,-63.7% (active),-97.4% (active),-73.1% (active),-90.4% (active),-99.7% (active),-96.1% (active),-74.5% (active),-94.1% (active)
